Results taken from PubChem BioAssay AID1159580 (chemical genetic matrix, 2015).
Where “and” joins values, the source holds several entries; their conditions need not be identical. Equal values may be shown once. About 2,000 (36%) of roughly 5,500 compounds were called active. Roughly 18% stayed inconclusive and do not appear here. No stated cut-off is given here; in the data, active means normalized growth mostly below about 0.91 (no sharp cut-off); inconclusive means no clear call, values can overlap the other calls; inactive means mostly above about 0.92. The list shows a part of the results.

Assay: chemical genetic growth profiling, strain panel (AID 1159580);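 further: tested at 20 µM; growth read once vehicle control cultures reached saturation at 30 °C; 1 = growth at the plate median or of vehicle wells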
Details: S. cerevisiae deletion strains, growth OD
[1] = locus YAL013W, strain DEP1, stronger effect = lower value
[2] = locus YDR150W, strain NUM1, stronger effect = lower value
[3] = locus YGR078C, strain PAC10, stronger effect = lower value
[4] = locus YMR263W, strain SAP30, stronger effect = lower value
[5] = locus YPL055C, strain LGE1, stronger effect = lower value
[6] = locus YPL241C, strain CIN2, stronger effect = lower value
[7] = locus YBR229C, strain ROT2, stronger effect = lower value
[8] = locus YDL101C, strain DUN1, stronger effect = lower value
[9] = locus YEL061C, strain CIN8, stronger effect = lower value
[10] = locus YHR030C, strain SLT2, stronger effect = lower value
[11] = locus YHR087W, strain rtc3, stronger effect = lower value
[12] = locus YJR043C, strain POL32, stronger effect = lower value
[13] = locus YJR075W, strain HOC1, stronger effect = lower value
[14] = locus YLR039C, strain RIC1, stronger effect = lower value
[15] = locus YLR058C, strain SHM2 (second series), stronger effect = lower value
[16] = locus YLR085C, strain ARP6, stronger effect = lower value
[17] = locus YLR262C, strain YPT6, stronger effect = lower value
[18] = locus YML094W, strain GIM5, stronger effect = lower value
[19] = locus YMR219W, strain ESC1, stronger effect = lower value
[20] = locus YNL153C, strain GIM3, stronger effect = lower value
[21] = locus YNL298W, strain CLA4 (second series), stronger effect = lower value
[22] = locus YNL322C, strain KRE1, stronger effect = lower value
[23] = locus YNR030W, strain Alg12, stronger effect = lower value
[24] = locus YPR135W, strain CTF4, stronger effect = lower value

Measured: normalized growth

CNC(CC(=O)O)C(=O)O (configuration not stated)
inactive: [1] 1.02 | locus YAL040C, strain CLN3, stronger effect = lower value 1.02 | locus YCL061C, strain MRC1 (second series), stronger effect = lower value 1.02 | [2] 1.03 | locus YDR363W, strain ESC2, stronger effect = lower value 1 | locus YER002W, strain NOP16, stronger effect = lower value 1 | [3] 1.02 | [4] 1.01 | locus YMR307W, strain GAS1, stronger effect = lower value 1.02 | locus YNL175C, strain NOP13, stronger effect = lower value 1.01 | locus YNL197C, strain WHI3, stronger effect = lower value 1 | locus YNL224C, strain SQS1, stronger effect = lower value 1.01 | locus YOR083W, strain WHI5 (second series), stronger effect = lower value 1.05 | [5] 1.02 | [6] 1.03

CCOC(=O)CC(=O)Nc1scc(C)c1C(=O)OCC
inactive: [1] 0.988 | [7] 0.977 | [8] 0.97 | locus YDL134C, strain PPH21, stronger effect = lower value 0.923 | [2] 0.995 | [9] 0.943 | [3] 0.947 | [10] 0.906 | [11] 0.924 | locus YJL187C, strain SWE1, stronger effect = lower value 0.958 | [12] 0.979 | [13] 0.951 | locus YKL190W, strain CNB1, stronger effect = lower value 0.97 | [14] 0.987 | [15] 0.98 | [16] 0.872 | [17] 0.994 | [18] 0.933 | [19] 0.968 | [4] 0.984 | locus YNL128W, strain TEP1, stronger effect = lower value 0.98 | [20] 0.969 | [21] 0.934 | [22] 0.957 | [23] 0.924 | [5] 0.968 | [6] 0.936 | [24] 1.14

CCOC(=O)c1c(N=Cc2cc(Br)c(Br)cc2O)sc2c1CCCC2
inactive: locus YAR019C, strain CDC15, stronger effect = lower value 0.975 | locus YBL105C, strain PKC1, stronger effect = lower value 0.97 | locus YBR135W, strain CKS1, stronger effect = lower value 0.968 | locus YBR136W, strain MEC1, stronger effect = lower value 0.97 | locus YBR160W, strain CDC28, stronger effect = lower value 0.976 | locus YDL017W, strain CDC7, stronger effect = lower value 0.976 | locus YDL028C, strain MPS1, stronger effect = lower value 0.956 | locus YDL108W, strain KIN28, stronger effect = lower value 0.959 | locus YDL132W, strain cdc53, stronger effect = lower value 0.964 | locus YDR052C, strain DBF4, stronger effect = lower value 0.971 | locus YDR054C, strain cdc34, stronger effect = lower value 0.97 | locus YDR226W, strain ADK1, stronger effect = lower value 0.975 | locus YFL009W, strain cdc4, stronger effect = lower value 0.983 | locus YFL029C, strain CAK1, stronger effect = lower value 0.977 | locus YFR003C, strain YPI1, stronger effect = lower value 0.961 | locus YFR019W, strain FAB1, stronger effect = lower value 0.804 | locus YFR028C, strain CDC14, stronger effect = lower value 0.982 | locus YGR229C, strain SMI1, stronger effect = lower value 0.969 | locus YIL147C, strain SLN1, stronger effect = lower value 0.96 | locus YJL128C, strain PBS2, stronger effect = lower value 0.959 | locus YJR016C, strain ILV3, stronger effect = lower value 0.968 | locus YJR066W, strain TOR1 (second series), stronger effect = lower value 0.724 | locus YKL193C, strain SDS22, stronger effect = lower value 0.964 | locus YMR001C, strain CDC5, stronger effect = lower value 0.975 | locus YMR277W, strain FCP1, stronger effect = lower value 0.968 | locus YNL006W, strain LST8, stronger effect = lower value 0.976 | locus YNL161W, strain CBK1, stronger effect = lower value 0.981 | locus YNL207W, strain RIO2, stronger effect = lower value 0.969 | locus YNL222W, strain SSU72, stronger effect = lower value 0.974 | locus YOL078W, strain AVO1, stronger effect = lower value 0.967 | locus YOR329C, strain SCD5, stronger effect = lower value 0.974 | locus YPL209C, strain IPL1, stronger effect = lower value 0.975 | locus YPR025C, strain CCL1, stronger effect = lower value 0.981 | locus YPR106W, strain ISR1, stronger effect = lower value 0.968 | locus YPR111W, strain DBF20, stronger effect = lower value 0.964 | strain NNK1, stronger effect = lower value 0.96 | strain TSCII, stronger effect = lower value 0.971
active: [1] 0.131 | [7] 0.542 | locus YDL214C, strain PRR2, stronger effect = lower value 0.667 | locus YDR477W, strain SNF1, stronger effect = lower value 0.595 | [9] 0.265 | locus YER123W, strain YCK3, stronger effect = lower value 0.541 | locus YER133W, strain GLC7, stronger effect = lower value 0.696 | locus YGR040W, strain KSS1, stronger effect = lower value 0.612 | locus YGR052W, strain FMP48, stronger effect = lower value 0.45 | [3] 0.241 | locus YGR092W, strain DBF2, stronger effect = lower value 0.173 | [10] 0.211 and 0.239 | locus YHR079C, strain IRE1, stronger effect = lower value 0.262 | locus YHR082C, strain KSP1, stronger effect = lower value 0.368 | [11] 0.554 | locus YHR205W, strain SCH9, stronger effect = lower value 0.458 | locus YJL095W, strain BCK1, stronger effect = lower value 0.314 | locus YJL157C, strain FAR1, stronger effect = lower value 0.589 | [12] 0.318 | locus YJR066W, strain TOR1, stronger effect = lower value 0.38 | [13] 0.769 | locus YKL048C, strain ELM1, stronger effect = lower value 0.629 | locus YKL067W, strain YNK1, stronger effect = lower value 0.674 | locus YKL101W, strain HSL1, stronger effect = lower value 0.555 | locus YKL203C, strain TOR2, stronger effect = lower value 0.614 | [14] 0.164 | [15] 0.916 | [16] 0.118 | locus YLR113W, strain HOG1, stronger effect = lower value 0.475 | locus YLR133W, strain CKI1, stronger effect = lower value 0.608 | [17] 0.17 | locus YLR403W, strain SFP1, stronger effect = lower value 0.525 | locus YML070W, strain DAK1, stronger effect = lower value 0.576 | [18] 0.442 | locus YMR205C, strain PFK2 (second series), stronger effect = lower value 0.635 | [19] 0.83 | [4] 0.162 | locus YNL020C, strain ARK1, stronger effect = lower value 0.51 | [20] 0.511 | locus YNL183C, strain NPR1, stronger effect = lower value 0.468 | [21] 0.652 | locus YNL307C, strain MCK1 (second series), stronger effect = lower value 0.314 | [22] 0.714 | [23] 0.533 | locus YOL006C, strain TOP1, stronger effect = lower value 0.209 | locus YOL136C, strain PFK27, stronger effect = lower value 0.577 | locus YOR061W, strain CKA2, stronger effect = lower value 0.383 | locus YOR119C, strain RIO1, stronger effect = lower value 0.63 | locus YOR231W, strain MKK1, stronger effect = lower value 0.335 | locus YPL031C, strain PHO85, stronger effect = lower value 0.561 | [5] 0.113 | locus YPL153C, strain RAD53, stronger effect = lower value 0.511 | locus YPL204W, strain HRR25, stronger effect = lower value 0.575 | [6] 0.558 | locus YPL256C, strain CLN2, stronger effect = lower value 0.458 | [24] 0.635
0.963 (inactive) and 0.697 (active): [8]
